32 compounds from PubChem BioAssay (NCI) can be followed below.

Structures are written as SMILES. Compounds without any hit were thinned out: in the full panel of roughly 83,000, 20% have a hit.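 A percent growth of 40 corresponds to 60% growth inhibition; 0 means no net growth; -100 means all cells died. Active threshold: below 10.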 The source made the active and inactive calls.

In the experiment the test system is SK-MEL-2 melanoma. Description: NCI-60 one-dose screen, 48 h (100 = growth as untreated, 0 = no growth, -100 = all killed). Conditions: 10 µM.
Turning to `C#Cc1ccc(-n2c(/C=C/c3ccc4ccccc4n3)nc3ncccc3c2=O)cc1`, the growth was -67% (active).
In the case of `O=C1c2ccc3c4c(ccc(c24)C(=O)N1CCNCc1ccccc1)C(=O)N(CCNCc1ccccc1)C3=O`, the growth is 119% (inactive).
In the case of `CCN(CC)Cc1cc(Nc2ccnc3cc(Cl)ccc23)ccc1OC`, the growth was 116% (inactive).
In the case of `Nc1ccc2c(c1)C1(CCC2)NC(=O)NC1=O` (configuration not stated) it was 99.7% (inactive); in that of `O=C(Nc1cccc(Cl)c1)Nc1nccs1`, 97.2% (inactive).
With `N=C(N)c1ccc(-c2ccc(-c3cccs3)s2)s1`, the growth is -0.961% (active).
As to `O=C1NC(=O)N(Cc2ccccc2)CC1Br` (configuration not stated), the growth was 70.4% (inactive).
In the case of `COc1cc(C(=O)N2CCN(c3ccccc3OC)CC2)c(N)cc1OCCCN1CCN(c2ccccc2OC)CC1` it was 83.2% (inactive).
Regarding `CCOC(=O)c1ccc(NC(=O)Nc2ncc(Cl)cc2Cl)cc1`, the growth is 102% (inactive).
On to `CN(C)N=Nc1nn(C(=O)Nc2ccc(Cc3ccccc3)cc2)c2ccccc12`, for which the growth was 58.4% (inactive).
On to `CC(=O)N(C)c1ccc(Nc2ccc(Nc3ccc(N(C)C(C)=O)cc3)c3c2C(=O)c2ccccc2C3=O)cc1`, for which the growth is 82.8% (inactive).
On to `CCOC(=O)C1(CC(C)C)CCOC1=O` (configuration not stated), for which the growth is 113% (inactive).
On to `COc1ccc2c(c1)nc(N)c1c3cccnc3cn21`, for which the growth was 53.2% (inactive).
With `CSCCCNC(=O)c1ccc2c(c1)/C(=C/c1[nH]c(C)cc1C)C(=O)N2`, the growth was -27.6% (active).
Consider `COc1cc(Cl)cc(-c2nn(-c3cccc(NC(=O)Nc4ccc(Cl)c(Cl)c4)c3)cc2-c2ccncc2)c1`, for which the growth is -32.1% (active).
For the compound `COc1cc(-c2nc(Nc3nc4ccccc4s3)[nH]c(=O)c2C#N)cc(OC)c1O`, the growth was 105% (inactive).
For `CC(=O)O[C@]1(C)CC[C@H]2[C@H](CNCCc3ccc(Cl)cc3)C(=O)O[C@@H]2C2=C(C)C(=O)C[C@H]21` the value was 114% (inactive).
With `CN(CCc1ccccn1)c1ccccc1`, the growth is 101% (inactive).
In the case of `COc1ccc(N=C2C(=Nc3ccc(OC)cc3)N(c3ccc(N(C)C)cc3)C(=S)N2c2ccc(OC)cc2)cc1`, the growth is 90.7% (inactive).
Consider `C#Cc1ccc(-n2c(/C=C/c3ccc(Cl)c(F)c3)nc3ncccc3c2=O)cc1`, for which the growth is -60.2% (active).
For the compound `COc1cccc(Cn2c(-c3nonc3N)nc3ccccc32)c1`, the growth is -12.2% (active).
In the case of `c1ccc([I+]c2ccccc2)cc1` it was 55.3% (inactive); in that of `O=C(c1cccs1)c1ccccc1Cc1ccccc1`, 96.1% (inactive); in that of `COc1ccc(-c2ccc(-c3ccc(C(=N)N)cn3)o2)cc1`, 99.5% (inactive).
For `Nc1c(C(=O)Nc2cccc3ccccc23)sc2nc3c(cc12)C(=O)CCC3` the value was 35.5% (inactive); for `COc1ccc(Nc2ccnc(NCCNc3ccnc4cc(Cl)ccc34)n2)cc1`, 71.8% (inactive).
In the case of `O=C(Nc1ccc(Cl)c([N+](=O)[O-])c1)Nc1nc2ccccc2s1` it was 102% (inactive).
As to `COc1cc(C(=O)/C=C/c2cc(-c3cc(OC)c(OC)c(OC)c3)n[nH]2)cc(OC)c1OC`, the growth is 4.38% (active).
For `CC(=O)N1C/C(=C/c2ccc(Cl)cc2)C(=O)/C(=C/c2ccc(Cl)cc2)C1`, the growth was -0.636% (active).
As to `O=C1N=NC2=C1c1c3ccccc3c(O)n1CC2`, the growth was 110% (inactive).
Regarding `CS(=O)(=O)Nc1cccc(-c2cc(-c3ccccc3Cl)c(C#N)c(N)n2)c1`, the growth is 38.5% (inactive).
For `N#Cc1ncc(-c2ccc(C(F)(F)F)cc2)c(NCc2cc(C(F)(F)F)cc(C(F)(F)F)c2)n1`, the growth was -2.7% (active).
